For assay [1], the target named is Mast/stem cell growth factor receptor Kit (Homo sapiens) (UniProt P10721). Conditions: at 1 µM.
Assay [2] relates to Mast/stem cell growth factor receptor Kit (Homo sapiens), P10721 [D816V]. The following applies: at 0.1 µM.
Assay [3] shares this test system. The following applies: at 1 µM.
Assay [4] has as its system Mast/stem cell growth factor receptor Kit (Homo sapiens), P10721 [T670I]. Conditions: at 0.1 µM.
The test system is the same in assay [5]. The following applies: at 1 µM.
The subject of assay [6] is Mast/stem cell growth factor receptor Kit (Homo sapiens), P10721 [V560G]. Conditions: at 0.1 µM.
The test system is the same in assay [7]. Conditions: at 1 µM.
Assay [8] deals with Tyrosine-protein kinase Lck (Homo sapiens) (UniProt P06239). Conditions: at 0.1 µM.
The target is the same in assay [9]. The following applies: at 1 µM.
In assay [10] the target is Leukocyte tyrosine kinase receptor (Homo sapiens) (UniProt P29376). Conditions: at 0.1 µM.
Assay [11] has the same target. The following applies: at 1 µM.
In assay [12] the target is Tyrosine-protein kinase Lyn (Homo sapiens) (UniProt P07948). Conditions: at 0.1 µM.
For assay [13] the target is unchanged. The following applies: at 1 µM.
The target is the same in assay [14]. Conditions: at 0.1 µM. This is another data set of the same source.
Assay [15] has the same target. Conditions: at 1 µM. This is another data set of the same source.
Assay [16] addresses T1, Tyrosine-protein kinase Mer (Homo sapiens) (UniProt Q12866).
T1 sequence (whole entry): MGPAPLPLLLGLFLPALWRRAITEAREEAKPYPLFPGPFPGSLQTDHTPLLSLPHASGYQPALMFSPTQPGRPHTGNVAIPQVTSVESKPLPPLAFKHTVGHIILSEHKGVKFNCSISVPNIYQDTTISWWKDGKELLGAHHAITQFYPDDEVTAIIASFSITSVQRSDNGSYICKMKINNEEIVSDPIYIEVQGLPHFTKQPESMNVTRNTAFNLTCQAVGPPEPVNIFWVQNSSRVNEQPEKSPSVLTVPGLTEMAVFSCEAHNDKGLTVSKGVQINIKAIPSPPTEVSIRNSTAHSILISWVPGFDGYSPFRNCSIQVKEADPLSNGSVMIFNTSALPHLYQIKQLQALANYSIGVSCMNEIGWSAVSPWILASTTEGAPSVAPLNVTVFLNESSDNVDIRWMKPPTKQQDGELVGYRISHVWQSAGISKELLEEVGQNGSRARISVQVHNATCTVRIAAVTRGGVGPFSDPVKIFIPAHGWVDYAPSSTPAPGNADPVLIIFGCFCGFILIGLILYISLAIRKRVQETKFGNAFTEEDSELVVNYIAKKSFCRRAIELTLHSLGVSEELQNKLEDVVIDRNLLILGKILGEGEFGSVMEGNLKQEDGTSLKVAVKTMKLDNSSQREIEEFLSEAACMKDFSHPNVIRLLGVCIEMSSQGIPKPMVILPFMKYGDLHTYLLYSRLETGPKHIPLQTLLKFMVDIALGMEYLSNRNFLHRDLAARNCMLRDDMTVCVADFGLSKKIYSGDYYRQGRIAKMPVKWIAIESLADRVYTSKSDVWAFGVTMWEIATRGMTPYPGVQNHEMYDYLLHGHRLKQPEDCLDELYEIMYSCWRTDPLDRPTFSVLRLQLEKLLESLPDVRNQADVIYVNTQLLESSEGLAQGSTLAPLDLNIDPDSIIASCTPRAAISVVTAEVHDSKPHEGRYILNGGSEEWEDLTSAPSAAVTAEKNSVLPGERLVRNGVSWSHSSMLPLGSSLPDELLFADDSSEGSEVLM
The following applies: at 0.1 µM.

Assay [17] deals with T1, Tyrosine-protein kinase Mer (Homo sapiens). The following applies: at 1 µM.
In assay [18] the target is Hepatocyte growth factor receptor (Homo sapiens) (UniProt P08581). The following applies: at 0.1 µM.
The target is the same in assay [19]. The following applies: at 1 µM.
The target in assay [20] is T2, Muscle, skeletal receptor tyrosine-protein kinase (Homo sapiens) (UniProt O15146).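 Note: values are mean inhibition of MuSK from the GSK PKIS kinase screening panel.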
T2 sequence (whole entry): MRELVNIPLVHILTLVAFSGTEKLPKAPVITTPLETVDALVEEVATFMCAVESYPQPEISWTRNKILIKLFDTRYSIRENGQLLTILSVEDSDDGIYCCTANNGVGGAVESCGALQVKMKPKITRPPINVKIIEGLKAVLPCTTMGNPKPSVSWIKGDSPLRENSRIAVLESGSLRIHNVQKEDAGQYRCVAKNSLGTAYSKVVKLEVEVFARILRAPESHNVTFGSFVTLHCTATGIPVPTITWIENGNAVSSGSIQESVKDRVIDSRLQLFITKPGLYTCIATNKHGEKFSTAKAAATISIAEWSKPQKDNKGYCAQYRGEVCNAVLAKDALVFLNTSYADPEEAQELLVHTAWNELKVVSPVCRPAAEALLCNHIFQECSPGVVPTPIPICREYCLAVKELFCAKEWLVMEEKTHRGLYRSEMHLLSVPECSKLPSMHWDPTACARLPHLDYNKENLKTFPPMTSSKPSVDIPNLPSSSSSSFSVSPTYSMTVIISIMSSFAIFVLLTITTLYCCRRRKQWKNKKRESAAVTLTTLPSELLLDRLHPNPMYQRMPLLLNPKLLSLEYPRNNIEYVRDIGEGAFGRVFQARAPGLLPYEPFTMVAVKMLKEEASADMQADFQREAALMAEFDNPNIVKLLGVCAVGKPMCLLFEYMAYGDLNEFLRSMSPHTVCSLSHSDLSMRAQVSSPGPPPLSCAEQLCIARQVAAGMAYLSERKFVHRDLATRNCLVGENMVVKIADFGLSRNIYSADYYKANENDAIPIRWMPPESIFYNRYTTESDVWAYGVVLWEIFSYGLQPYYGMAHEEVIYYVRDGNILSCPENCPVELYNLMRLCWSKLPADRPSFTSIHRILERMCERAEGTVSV
Conditions: at 0.1 µM.

Sequence of Tyrosine-protein kinase Lyn (Homo sapiens) (P07948 2-512 limits assumed): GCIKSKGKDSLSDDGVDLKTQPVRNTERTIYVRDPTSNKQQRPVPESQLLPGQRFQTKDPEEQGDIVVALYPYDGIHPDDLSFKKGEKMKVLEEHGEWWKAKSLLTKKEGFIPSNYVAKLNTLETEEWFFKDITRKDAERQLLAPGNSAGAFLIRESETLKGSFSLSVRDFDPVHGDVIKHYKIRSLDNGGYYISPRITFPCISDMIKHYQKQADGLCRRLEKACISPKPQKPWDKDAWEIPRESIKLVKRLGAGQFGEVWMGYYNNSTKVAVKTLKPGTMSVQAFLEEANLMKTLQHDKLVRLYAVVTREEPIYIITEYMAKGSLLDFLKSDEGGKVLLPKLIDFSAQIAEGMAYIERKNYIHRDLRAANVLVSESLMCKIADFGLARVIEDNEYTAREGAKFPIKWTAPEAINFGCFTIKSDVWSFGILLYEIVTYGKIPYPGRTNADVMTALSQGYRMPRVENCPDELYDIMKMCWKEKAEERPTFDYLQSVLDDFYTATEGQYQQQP
Sequence of Mast/stem cell growth factor receptor Kit (Homo sapiens), P10721 [V560G] (P10721 whole entry V560G): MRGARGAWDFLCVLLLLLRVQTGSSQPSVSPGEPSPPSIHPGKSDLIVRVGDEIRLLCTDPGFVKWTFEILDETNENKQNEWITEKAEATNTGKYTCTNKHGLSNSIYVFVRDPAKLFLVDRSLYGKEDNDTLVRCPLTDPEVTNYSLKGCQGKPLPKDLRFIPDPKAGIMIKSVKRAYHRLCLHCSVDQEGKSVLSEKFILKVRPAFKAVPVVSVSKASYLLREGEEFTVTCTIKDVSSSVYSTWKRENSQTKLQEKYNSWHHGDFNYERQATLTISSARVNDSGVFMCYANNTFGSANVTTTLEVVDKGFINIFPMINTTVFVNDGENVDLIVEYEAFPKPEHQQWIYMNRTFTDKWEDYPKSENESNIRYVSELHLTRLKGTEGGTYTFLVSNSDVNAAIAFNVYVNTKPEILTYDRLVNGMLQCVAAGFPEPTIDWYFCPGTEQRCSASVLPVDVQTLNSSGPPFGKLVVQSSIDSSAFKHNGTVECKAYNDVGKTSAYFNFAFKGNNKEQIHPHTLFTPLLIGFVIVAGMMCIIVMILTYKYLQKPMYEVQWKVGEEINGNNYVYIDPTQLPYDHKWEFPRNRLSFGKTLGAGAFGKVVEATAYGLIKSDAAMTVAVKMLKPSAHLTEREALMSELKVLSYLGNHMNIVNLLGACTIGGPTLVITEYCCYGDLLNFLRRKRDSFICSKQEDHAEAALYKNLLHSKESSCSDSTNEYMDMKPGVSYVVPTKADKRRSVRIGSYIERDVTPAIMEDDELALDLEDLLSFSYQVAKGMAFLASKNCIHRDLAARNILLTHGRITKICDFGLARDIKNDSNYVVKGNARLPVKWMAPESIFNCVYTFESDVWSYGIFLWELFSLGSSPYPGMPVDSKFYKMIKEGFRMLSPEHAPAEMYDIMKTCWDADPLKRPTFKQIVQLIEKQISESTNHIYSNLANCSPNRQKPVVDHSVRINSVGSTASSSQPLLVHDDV
Sequence of Mast/stem cell growth factor receptor Kit (Homo sapiens), P10721 [D816V] (P10721 whole entry D816V): as the sequence (P10721 whole entry V560G) above, with G560V, D816V counted along it
Sequence of Tyrosine-protein kinase Lck (Homo sapiens) (P06239 2-509 limits assumed): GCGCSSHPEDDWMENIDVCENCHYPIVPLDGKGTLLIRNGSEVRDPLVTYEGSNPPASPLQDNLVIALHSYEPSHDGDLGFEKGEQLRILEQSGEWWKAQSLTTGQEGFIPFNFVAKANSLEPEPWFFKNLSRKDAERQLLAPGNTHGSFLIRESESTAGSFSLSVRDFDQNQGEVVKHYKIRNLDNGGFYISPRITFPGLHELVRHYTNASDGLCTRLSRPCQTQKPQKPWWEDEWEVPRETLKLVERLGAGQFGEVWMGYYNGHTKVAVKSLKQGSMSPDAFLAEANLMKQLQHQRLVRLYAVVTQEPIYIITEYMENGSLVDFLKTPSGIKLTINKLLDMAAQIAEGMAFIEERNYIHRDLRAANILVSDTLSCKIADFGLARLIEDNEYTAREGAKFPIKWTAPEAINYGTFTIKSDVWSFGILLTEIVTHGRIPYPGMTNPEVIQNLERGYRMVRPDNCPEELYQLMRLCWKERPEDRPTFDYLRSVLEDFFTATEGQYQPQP
Sequence of Mast/stem cell growth factor receptor Kit (Homo sapiens), P10721 [T670I] (P10721 whole entry T670I): as the sequence (P10721 whole entry V560G) above, with G560V, T670I counted along it
Sequence of Hepatocyte growth factor receptor (Homo sapiens) (P08581 whole entry): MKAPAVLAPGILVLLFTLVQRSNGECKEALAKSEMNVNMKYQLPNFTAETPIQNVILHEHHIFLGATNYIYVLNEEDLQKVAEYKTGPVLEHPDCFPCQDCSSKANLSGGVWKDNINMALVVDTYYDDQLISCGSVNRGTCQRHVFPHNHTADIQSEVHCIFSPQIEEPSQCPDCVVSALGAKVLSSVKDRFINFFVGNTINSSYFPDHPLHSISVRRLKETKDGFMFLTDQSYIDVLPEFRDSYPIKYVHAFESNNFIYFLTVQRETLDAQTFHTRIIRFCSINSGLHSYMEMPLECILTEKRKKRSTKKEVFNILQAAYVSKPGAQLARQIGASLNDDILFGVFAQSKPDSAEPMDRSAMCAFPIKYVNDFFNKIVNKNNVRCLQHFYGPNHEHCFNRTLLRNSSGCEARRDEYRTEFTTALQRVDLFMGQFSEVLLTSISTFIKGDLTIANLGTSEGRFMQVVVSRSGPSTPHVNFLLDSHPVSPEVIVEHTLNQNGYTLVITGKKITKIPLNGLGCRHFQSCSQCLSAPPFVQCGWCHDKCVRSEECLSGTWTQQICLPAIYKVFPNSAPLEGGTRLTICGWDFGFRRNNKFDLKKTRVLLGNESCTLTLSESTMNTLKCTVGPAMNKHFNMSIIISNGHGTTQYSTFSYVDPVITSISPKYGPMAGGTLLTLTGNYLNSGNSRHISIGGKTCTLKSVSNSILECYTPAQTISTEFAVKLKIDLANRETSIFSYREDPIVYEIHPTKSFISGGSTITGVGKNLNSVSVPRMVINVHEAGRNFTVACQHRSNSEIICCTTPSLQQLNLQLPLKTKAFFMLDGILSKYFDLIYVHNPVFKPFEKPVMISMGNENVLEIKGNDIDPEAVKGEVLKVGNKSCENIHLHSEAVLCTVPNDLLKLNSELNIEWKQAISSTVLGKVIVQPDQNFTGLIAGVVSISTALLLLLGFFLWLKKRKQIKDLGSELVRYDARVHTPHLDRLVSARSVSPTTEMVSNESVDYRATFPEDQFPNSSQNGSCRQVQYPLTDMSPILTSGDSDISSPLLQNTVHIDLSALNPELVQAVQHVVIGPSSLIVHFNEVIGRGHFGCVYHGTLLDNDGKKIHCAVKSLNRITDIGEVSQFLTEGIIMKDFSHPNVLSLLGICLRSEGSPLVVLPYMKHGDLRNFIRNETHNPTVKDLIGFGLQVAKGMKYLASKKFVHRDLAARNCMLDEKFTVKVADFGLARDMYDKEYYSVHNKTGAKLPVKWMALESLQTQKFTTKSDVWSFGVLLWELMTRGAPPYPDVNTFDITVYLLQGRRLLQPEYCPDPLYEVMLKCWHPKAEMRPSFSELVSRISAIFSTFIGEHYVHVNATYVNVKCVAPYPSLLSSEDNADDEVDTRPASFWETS
Sequence of Mast/stem cell growth factor receptor Kit (Homo sapiens) (P10721 whole entry): as the sequence (P10721 whole entry V560G) above, with G560V counted along it
Sequence of Leukocyte tyrosine kinase receptor (Homo sapiens) (P29376 whole entry): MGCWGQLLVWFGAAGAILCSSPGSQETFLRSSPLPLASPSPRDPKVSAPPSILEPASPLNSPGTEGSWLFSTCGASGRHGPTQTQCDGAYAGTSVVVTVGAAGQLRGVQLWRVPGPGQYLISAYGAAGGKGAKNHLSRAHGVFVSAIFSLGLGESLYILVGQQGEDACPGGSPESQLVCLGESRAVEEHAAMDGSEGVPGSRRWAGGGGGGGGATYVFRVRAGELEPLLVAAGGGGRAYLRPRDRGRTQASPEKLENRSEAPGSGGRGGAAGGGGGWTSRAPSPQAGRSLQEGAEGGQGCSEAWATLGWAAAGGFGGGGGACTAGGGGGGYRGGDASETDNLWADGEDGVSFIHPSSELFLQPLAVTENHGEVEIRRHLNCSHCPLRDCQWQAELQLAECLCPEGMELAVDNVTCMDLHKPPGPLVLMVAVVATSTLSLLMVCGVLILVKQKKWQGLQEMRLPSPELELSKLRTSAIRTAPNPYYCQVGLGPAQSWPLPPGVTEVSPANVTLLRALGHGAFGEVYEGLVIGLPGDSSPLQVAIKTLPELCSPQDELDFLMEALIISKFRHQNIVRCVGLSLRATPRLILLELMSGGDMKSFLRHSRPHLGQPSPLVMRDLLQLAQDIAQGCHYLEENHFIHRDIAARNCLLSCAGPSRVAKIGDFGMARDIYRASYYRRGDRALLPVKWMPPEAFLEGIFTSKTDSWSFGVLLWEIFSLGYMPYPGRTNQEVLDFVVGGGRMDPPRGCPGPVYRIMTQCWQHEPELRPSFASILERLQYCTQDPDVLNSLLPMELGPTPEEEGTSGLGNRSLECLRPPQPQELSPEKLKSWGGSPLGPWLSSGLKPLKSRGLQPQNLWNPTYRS

Consider `Cc1cccc(-c2n[nH]cc2-c2ccc3ncccc3n2)n1`, for which the inhibition (commonly the relative decrease from the control value, in per cent) in [1] is 2.16%; in assay [2], 3.77%; in [3], 18%; in assay [4], -0.33%; in assay [5], -0.51%; in [6], 3.48%. Besides, the inhibition in assay [7] was -0.13%; in [8], 0.45%; in assay [9], 4.51%; in assay [10], 0.62%; in assay [11], 0.08%; in assay [12] it was 0.89%. Further, the inhibition in [13] is 7.91%; in assay [14], 0.34%; in assay [15] it was 7.01%; in assay [16] it was -0.08%; in [17], 0.84%; in [18], 2.89%. Besides, the inhibition was -1.62% in [19] and 0.64% in assay [20].
For `CCn1c(-c2nonc2N)nc2cncc(C(=O)N3CC[C@H](N)C3)c21`, the inhibition was 6.77% in assay [1]; 5.29% in assay [2]; 5.73% in assay [3]; 3.35% in assay [4]; 3.02% in [5]; 2.5% in assay [6]. For the same compound, the inhibition is -1.61% in assay [7]; 4.31% in assay [10]; 4.61% in assay [11]; 8.57% in [12]; 7.74% in assay [13]; 6.42% in assay [14]. Also, the inhibition came to 5.67% in assay [15]; 0.47% in assay [16]; 3.48% in [17]; 5.74% in assay [18]; 5.85% in assay [19]; 4.23% in assay [20].
As for `COc1ccc2cc(-c3c(-c4ccncc4)nc(-c4ccc([S+](C)[O-])cc4)n3C)ccc2c1` (stereo not drawn), the inhibition was -0.76% in assay [1]; 1.61% in [2]; 4.68% in assay [3]; -0.37% in assay [4]; -0.98% in assay [5]; 2.62% in assay [6]. In addition, the inhibition in [7] came out at 0.15%; in [8], 2.55%; in assay [9], 6.96%; in assay [10], 2.55%; in assay [11], 2.37%; in assay [12], 2.95%. For the same compound, the inhibition was 9.35% in assay [13]; 1.98% in [14]; 6.67% in assay [15]; 0.48% in [16]; 6.32% in assay [17]; 4.07% in assay [18]. Moreover, the results for the inhibition in assay [19] and in assay [20] were -0.71% and 1.76%, respectively.
On to `Cn1cc(C=C2C(=O)Nc3cccnc32)c2ccccc21`, for which the inhibition is 52.7% in assay [1]; 2.87% in assay [2]; 5.81% in assay [3]; 2.37% in assay [4]; 19.8% in assay [5]; -1.28% in [6]. Moreover, the inhibition in assay [7] is 3.99%; in [8], 4.03%; in assay [9], 25.5%; in [10], 2.72%; in [11], 5.51%; in assay [12], 6.97%. The inhibition in assay [13] came to 41.8%; in assay [14], 5.53%; in [15], 36%; in [16], 2.2%; in assay [17], 16.9%; in [18], 0.96%. The inhibition stood at 5.5% in assay [19] and 3.74% in [20].
With `COC(=O)Nc1nc2cc(Oc3ccc(NC(=O)Nc4cccc(C(=O)O)c4)cc3)ccc2[nH]1`, the inhibition was 18.8% in [1]; 1.22% in assay [2]; 3.73% in [3]; -0.34% in assay [4]; 2.75% in assay [5]; 5.8% in assay [6]. Also, the inhibition in assay [7] is 15.5%; in [8] it was -2.73%; in [9] it was -2.81%; in assay [10], 0.33%; in assay [11] it was -0.52%; in assay [12] it was 0.39%. Moreover, the inhibition was 5.81% in [13]; 0.48% in assay [14]; 2.9% in [15]; 0.61% in assay [16]; 2.01% in [17]; -0.09% in [18]. In addition, the results for the inhibition in assay [19] and in assay [20] were 11.4% and -0.16%, respectively.
Regarding `N#Cc1c(NC(=O)c2cccc3ccccc23)sc2c1CCCC2`, the inhibition in [1] is 0.84%; in [2] it was 1.1%; in assay [3], 2.67%; in [4], 2.84%; in assay [5], 1.87%; in assay [6] it was -1.27%. Also, the inhibition in assay [7] was determined as 3.59%; in [8] it was 2.98%; in [9], 4.35%; in assay [10], 2.58%; in assay [11], 2.53%; in assay [12], 4.91%. In addition, the inhibition in [13] was determined as 5.68%; in assay [14], 2.96%; in assay [15], 3.7%; in assay [16], 0.86%; in [17], 1.53%; in [18] it was 3.61%. Moreover, the inhibition was 7.33% in assay [19] and 3.62% in assay [20].
Consider `CCn1c(-c2nonc2N)nc2c(N3CCCC3)nccc21`, for which the inhibition in assay [1] is 1.81%; in assay [2], -1.12%; in [3], -0.65%; in assay [4] it was -1.62%; in [5] it was -1.43%; in [6], -0.78%. Besides, the inhibition in assay [7] is 1.06%; in assay [8], -2.27%; in assay [9], -0.36%; in assay [10] it was 0.51%; in assay [11] it was -0.6%; in assay [12] it was 1.31%. Moreover, the inhibition in [13] is -0.07%; in assay [14], 1.13%; in [15] it was 0.52%; in assay [16], 0.24%; in assay [17], 1.56%; in assay [18] it was -3.32%. For the same compound, the figures for the inhibition in assay [19] and in assay [20] were -1.91% and 1.25%, respectively.

Source of the values: ChEMBL document CHEMBL1961873, “Compounds: GSK PKIS; Assays: Nanosyn kinase panel” (2012).
